Measurements as given in PubChem BioAssay (NCI).
Values joined by “and” are separate entries in the source; they are usually repeats but may differ in a detail not shown here. Identical values can stand only once. The panel holds about 83,000 compounds, 20% with a hit somewhere; the sample as a whole holds those more often.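 The endpoint reported here, percent growth, reads 100 for growth as untreated, 0 for no net growth and -100 for all cells dead.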 A number with no mark means an inactive call. Active and inactive are the calls of the source. How the source made its calls: active means growth percent below 10; inactive means the rest.

Assays:
Assay in all cases: NCI-60 one-dose screen, 48 h (100 = growth as untreated, 0 = no growth, -100 = all killed)
Conditions in all cases: 10 µM unless noted
[1] = test system: NCI-H23 lung
[2] = test system: NCI-H226 lung
[3] = test system: HOP-62 NSCLC
[4] = test system: NCI-H460 lung
[5] = test system: NCI-H522 lung
[6] = test system: A549/ATCC NSCLC
[7] = test system: 786-0 renal
[8] = test system: COLO 205 colon
[9] = test system: DU-145 prostate
[10] = test system: K-562 leukemia
[11] = test system: MALME-3M melanoma
[12] = test system: MDA-MB-231 breast
[13] = test system: RXF 393 renal
[14] = test system: SF-268 CNS
[15] = test system: SF-295 CNS
[16] = test system: SF-539 CNS
[17] = test system: UACC-257 melanoma
[18] = test system: M14 melanoma
[19] = test system: HOP-92 NSCLC
[20] = test system: NCI-H322M lung

Structure (SMILES)	growth [1]	growth [2]	growth [3]	growth [4]	growth [5]	growth [6]	growth [7]	growth [8]	growth [9]	growth [10]	growth [11]	growth [12]	growth [13]	growth [14]	growth [15]	growth [16]	growth [17]	growth [18]	growth [19]	growth [20]
O=COCCCc1ccccc1	109%	95.4%	86.4%	107%	80.5%	83.7%	105%	106%	112%	104%	106%	100%	108%	103%	106%	102%	86.5%	105%		
CC1(CO)CCCC1NCCNC1CCCC1(C)CO (stereo not given)	109% and 107%	99.5% and 102%		104% and 112%	94.3%	105% and 104%	101% and 102%	114% and 103%	120% and 88.9%	110% and 99%	116% and 103%	92.2% and 113%	109% and 119%	115% and 105%	94.9% and 105%	103% and 105%	100%	96.7% and 103%	82.8% and 101%	
Cn1c(-c2ccccc2)cc(=O)cc1-c1ccccc1	73.8%	101%	98.3%	37.8%	56.4%	96.4%	106%	96.9%	3.58% (active)	99.8%	122%	88.8%	62%	89.9%	93.7%	111%	95.1%		90.3%	
CCOP(=O)(OCC)/C(C#N)=C/c1c(C)[nH]c2ccccc12	103%	84%	89.1%	101%	87.1%	93.1%	106%	107%	107%	94.6%	105%	90.4%	108%	102%	95.1%	99%	92.6%	92.4%	84%	
O=C(O)c1c2c(nc3ccccc13)Cc1ccccc1-2	96.7% and 95.7%	115% and 95%		105% and 102%	113% and 104%	97.9% and 107%	108% and 101%	109% and 107%	108% and 94.4%	115% and 99.1%	105% and 86.8%	107% and 102%	182% and 114%	95.4% and 86.9%	104% and 81.9%	116% and 91.4%	85.8% and 103%	91.5% and 96%	92.3% and 96.5%	
CC(=O)Oc1cc(C)c(OC(C)=O)c(C)c1C	97.3%			105%	103%	107%	108%	121%	105%	90.9%	91.4%	91.4%	125%	107%	107%	101%	105%	112%	112%	112%
O=C(O)C1CSCN1 (stereo not given)	113% and 101%		99.8% and 96.2%	125% and 103%	99.7% and 96.1%	97.7% and 111%	90.2% and 101%	103% and 104%	116% and 127%	93.5% and 95.2%	94.1%	107% and 112%	123%	117% and 104%	104% and 108%	121% and 93.4%	106% and 91.6%	108% and 99.8%		93.9% and 74.4%
CCC(=O)Oc1ccc(OCc2ccccc2)cc1	85.5% and 83.8%		107% and 94.8%	99.4% and 93.7%	88.3% and 77%		81.5% and 79.6%	124% and 113%	96.9% and 88.9%	86% and 88.4%	107% and 86.6%	60.1% and 68.4%	94% and 100%	75% and 85.5%	95.4% and 75.9%	56.2% and 65.3%	130% and 108%	101% and 77.3%	89.1%	120% and 92.3%
Nc1c(S(=O)(=O)O)cc(Br)c2c1C(=O)c1ccccc1C2=O	103%		88.1% and 111%	102% and 106%		104%	106% and 110%	97.5% and 106%	106% and 116%	101% and 96.6%	97.6% and 116%	115% and 107%	111% and 98.7%	102% and 106%	104% and 100%	104% and 101%	83.3%	117% and 110%		95.6% and 106%
N=C(N)N1CCc2ccccc2C1	87.2% and 106%		93.1% and 96.8%	103% and 95.5%	83.9% and 118%	81.9% and 96.9%	87.5% and 112%	100% and 106%	105% and 97.3%	71.4% and 108%	82% and 110%	99% and 103%	97.2% and 121%	98.9% and 97.3%	88% and 106%	104% and 96.8%	86.5% and 95.4%		156%	98.6% and 116%
Nc1ccc(O)c(C(=O)O)c1	92.7% and 105% and 94.2%		92.5% and 103% and 90.9%	103% and 101% and 116%	102% and 101%	105% and 97%	98.9% and 101% and 94.7%	107% and 134%	105% and 128%	92.9% and 74.2%	109% and 116%	84.3% and 91.9% and 109%	92.4% and 115% and 127%	89.5% and 104% and 110%	109% and 107% and 113%	102% and 103% and 114%	109% and 110%	93.8% and 104% and 95.1%		131% and 106% and 99.2%
COc1ccc(CCn2cnn3c(=O)c4ccccc4nc3c2=O)cc1OC	97.6% and 114%		112% and 104%	105% and 118%		104% and 106%	95.2% and 108%	104% and 117%	98.2% and 117%	99.9% and 102%	114%	110% and 101%	103% and 115%	93.8% and 108%	111%	101% and 97.4%	101% and 112%	94% and 106%	93.6% and 88.7%	
